NIH3T3 tox – cytotoxic compounds in NIH 3T3 cells; NIH 3T3 viability, CellTiter-Glo ATP luminescence, 48-72 h; Potency, µM (titrated, usually from 96.7 µM), inactives show at the top dose activity change, negative = cytotoxicity, actives largely listed as inhibitors; 94,000 compounds, 4.3% hits; AID 1345082; also: nearly all actives have a fitted effect of over 55% in size
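Cytotoxicity was measured by CellTiter-Glo ATP luminescence after 48 or 72 h compound exposure at 37 °C. Mouse NIH 3T3 fibroblasts were seeded at 400 cells/well and dosed by 23 nL pin transfer.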
NPR1 antag – antagonists of human natriuretic peptide receptor Npr1. Potency, µM (top dose mostly 46.3 µM), for inactives: at the highest dose activity change, negative = inhibition, most hits filed as inhibitors. 76,000 compounds, 1.6% hits. P16066. HEK293 hNpr1 GloSensor cGMP, ANP-stimulated luminescence. AID 1347048; calls by dose curve; also: nearly all actives have a fitted effect of over 60% in size
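Compound pre-incubated 30 min at room temperature on GloSensor-loaded HEK293 cells stably carrying hNpr1 and the pGS-40F cGMP biosensor. Stimulation uses hNppA at 0.1 nM final; luminescence is taken at baseline and 20 min post-agonist.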
HEK293 tox – kills HEK 293 cells; HEK 293 viability, ATP luminescence (CellTiter-Glo), 48-72 h; Potency, µM (titrated, usually from 115 µM), for inactives: top-dose activity change, negative = cytotoxicity, hits mostly inhibitors; 94,000 compounds, 6.6% hits; AID 1345083; also: nearly all actives have a fitted effect of over 60% in size
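Viability of HEK 293 cells, plated at 250 cells/well, was judged by cellular ATP after compound treatment for 48 or 72 hr. Luminescence was imaged 10 min after CellTiter-Glo addition at room temperature.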
Luciferase inh – Photinus pyralis luciferase inhibition. P08659. purified P. pyralis luciferase, luminescence, biochemical. Potency, µM (doses to about 115 µM), hits mostly inhibitors. 76,000 compounds, 2.5% hits; also: nearly all actives have a fitted effect of over 65% in size
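Purified P. pyralis luciferase (10nM final) in 50mM Tris acetate pH 7.5, 10mM Mg acetate, 0.01% Tween-20, 0.05% BSA with 10uM D-luciferin and 10uM ATP. Compounds titrated qHTS. Luminescence imaged on CCD.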
An asterisk follows results filed as active; i = inactive; ? = inconclusive; · = no result given; ! = not active in a repeat; [ ] = another dose, or the depositor's remark. In the library only some 11% were active in any assay of this set; here they are far more common. Unless noted, calls follow the shape of the dose curve; as a rule, active = well fitted curve in the direction sought with a large enough effect; inconclusive = small, poorly fitted or top-dose-only effect, or another doubt; inactive = no such curve, though single readings can be large; an effect the other way counts as inactive or inconclusive. % is scaled to controls: 0 for no effect and ±100 for the full control effect; potency is read from the fitted curve at half-maximal effect.

SMILES	NIH3T3 tox	NPR1 antag	HEK293 tox	Luciferase inh
C#CCNC(=O)c1cc(-c2ccccc2OC)c2cnn(C)c2n1	-25%	·	-16%	·
O=C(CC(c1ccccc1)c1ccccc1Cl)N(Cc1cccnc1)C1CC1 (stereo not given)	?	-26%	35µM*	i
COCCN1CCCCCC(O)c2cc(C(=O)N3CCN(c4ccccc4F)CC3)ccc21 (stereo not given)	?	-14%	?	i
Cc1ccc(Nc2ccnc(N3CCC(NC(=O)C4CC4)CC3)n2)cc1	?	·	45µM*	·
COc1ccc(CNC(=O)C[C@@H]2CCNC[C@@H]2Cc2cc(CN(C)Cc3ccccc3)on2)cc1	-20%	-3%	40µM*	i
Clc1ccc(-c2cnc([C@@H]3COCCN3Cc3cnc4ccccc4c3)[nH]2)s1	?	?	89µM*	i
COc1cccc(C(=O)N2CCC(Cc3nc(C(C)C)no3)CC2)c1	?	-16%	?	i
Cc1cc2nc(CO[C@H]3CN(Cc4ccc(C(=O)O)cc4)C[C@H]3F)[nH]c2cc1C	-1%[174 µM]	-3%[70.6 µM]	-8%[172 µM]	22µM*
O=C(NC1CN(c2ccnc3ccnn23)C1)c1cc(F)ccc1Br	-20%	·	-5%	·
COc1ccc(-c2cccc(C(=O)N3CCC(NC(=O)Nc4ccc(Cl)cc4)CC3)c2)nn1	25µM*	·	45µM*	·
O=c1n(-c2ccc(C(F)(F)F)cc2)nc2n1CCN(Cc1ccc(F)cc1)C2	40µM*	-24%	32µM*!	i
CNC(=O)c1cc(-c2cccnc2)cc2c1OCCN2Cc1cccnc1	?	8%[70.6 µM]	5%[172 µM]	i
CCc1cc(=O)n(CC(=O)N2CCN(c3ccc(F)cc3)CC2)c(N2CCOCC2)n1	?	-16%	25µM*	i
CN(Cc1ccc(F)cc1)c1ccc2ncc(Nc3ccc4c(c3)OCO4)n2n1	28µM*	?	63µM*	i
Cn1ncc2c(C(=O)C3CCN(Cc4ccccc4)CC3)cc(-c3ccccc3C(F)(F)F)nc21	32µM*	·	20µM*	·
CN1CCN(C(=O)[C@@H]2[C@@H](CC(=O)O)c3cccnc3C(=O)N2Cc2ccccc2)CC1	-16%[46.1 µM]	·	?	·
O=C(NCCNC(=O)C1CC1)c1ccc(-c2cccc(C(F)(F)F)c2)cc1	-50%	·	?	·
Cc1cccc(-c2ccccc2CN)c1	-13%[138 µM]	·	-27%[172 µM]	·
Cn1cc(CN2C[C@H](C(=O)Nc3ccc(F)cc3)C[C@H]2c2cccc(C(F)(F)F)c2)cn1	?	-10%	?	i
O=C(Cc1ccc(F)cc1)N1CCC(C(=O)N2CCCC2c2nc3ccncc3[nH]2)CC1 (stereo not given)	-7%	·	-6%	·
COCCCNC(=O)c1ccc(Cn2ccn3nc4c(c3c2=O)CCCC4)cc1	?	3%	?	i
CC(C)c1ccccc1NC(=O)Cn1ccn2nc3c(c2c1=O)CCCCC3	?	-3%	40µM*	i
COc1ccc(CN2CCCn3nc(C)c(-c4ccccc4C(C)C)c32)cc1O	35µM*	?	63µM*	i
Cc1cccc(Cl)c1NC(=O)CN1C(=O)NC(c2ccc(Cl)cc2)C2=C1COC2=O (stereo not given)	?	-13%	32µM*	i
Cc1nn(-c2ccccc2)c2c1C(C)N(C1CCCN(C(=O)c3ccncc3)C1)C2=O (stereo not given)	?	·	-26%	·
SMILES	NIH3T3 tox	NPR1 antag	HEK293 tox	Luciferase inh
Cn1cc(CN2C[C@@H]3OCC(=O)N[C@@H]3C2)c2ccccc21	112µM*	-1%[70.6 µM]	?	i
COc1cccc(NC(=O)[C@@H]2OCC(=O)N(C3CC3)[C@H]2c2ccccc2)c1	-16%	·	-6%	·
COc1cccc(-c2cc3c(=O)n(CCNC(=O)c4nn(C)c5ccccc45)ccn3n2)c1	?	-21%	?	?
Cn1nccc1C(=O)N1CCC(Oc2ccc(-c3noc(-c4ccccc4)n3)cc2)C1 (stereo not given)	?	·	22µM*	·
COc1ccc(CNC(=O)c2ccc3nnc(C4CCOCC4)n3c2)cc1	-29%	·	-2%	·
Cc1ccc(-n2c(C3CCN(C(=O)c4n[nH]c5ccccc45)CC3)n[nH]c2=O)cc1	?	14%	-3%	i
C[C@@H]1CN(c2ccc3nnc(-c4ccccn4)n3n2)C[C@H](C)O1	79µM*	1%[70.6 µM]	?	i
COc1ccc(CN2C(=O)COC[C@H]2C(=O)NCc2ccc(F)cc2F)cc1	-17%	1%	-8%	i
Cn1ncc2c(C(=O)NCc3cccnc3)cc(-c3cccc(F)c3)nc21	?	·	79µM*	·
COc1ccc(NC(=O)O[C@@H]2CC[C@]3(C)C(CC[C@@H](O)[C@H]3CC(=O)NCc3ccc4c(c3)OCO4)[C@]2(C)CO)cc1 (stereo not given in full)	45µM*	5%	?	i
O=C(C[C@@H]1CCNC[C@@H]1Cc1cc(COc2ccccc2)on1)N1CCC(Cc2ccccc2)CC1	28µM*	-17%	25µM*	i
Cc1nn2c(c1-c1ccccc1Oc1ccccc1)N(C(=O)Cc1ccccc1)CCC2	?	?	79µM*	i
COc1ccc(CN2CC(Oc3ccccc3C(=O)NC3CC3)C2)c(OC)c1	-27%	-2%	?	i
Cc1cc(Cl)ccc1S(=O)(=O)N1CCC(Oc2ccc(C(N)=O)cn2)CC1	?	?	25µM*	i
CC(C)NC(=O)c1nc2sccn2c1-c1ccccc1	-21%[138 µM]	·	-2%[172 µM]	·
CC(C)CCN1CCCC2(CC(Cc3ccccc3)=NO2)C1 (stereo not given)	-20%[138 µM]	9%[70.6 µM]	100µM*	i
CCN1c2cc(C(=O)Nc3ccc(Br)cc3)ccc2C(=O)N2CCCCCC21 (stereo not given)	40µM*	-12%	?	i
Cn1c(=O)n([C@H]2CCN(C(=O)Cc3cccnc3)C2)c2ncccc21	3%	·	-4%	·
O=C(COc1ccc(F)cc1)N1CCC2(CC1)NC(=O)N(c1ccc(F)cc1)N2	?	2%	?	i
COCc1ccc2c(c1)c(OC(C)(C)C(=O)NC1CCOCC1)nn2CCC(C)C	?	3%[70.6 µM]	?	i
Clc1ccc(-c2cnc3n2C[C@H](CNCc2ccc4c(c2)OCO4)OC3)cc1	?	?	89µM*	i
COc1ccc(NC(=O)O[C@@H]2CO[C@H]3[C@@H]2OC[C@@H]3NS(=O)(=O)c2ccc(NC(C)=O)cc2)cc1	?	-1%	-6%	45µM*
COc1ccc(-c2cc(-c3cnc4[nH]ccc4c3)cn3cncc23)cc1	79µM*	-19%[70.6 µM]	?	?
COc1cccc(-c2cc(C3CCN(C(=O)c4cc(C)ccc4C)CC3)[nH]n2)c1	?	?	40µM*	i

High-throughput results as filed in PubChem BioAssay.
